# Assay outcomes from PubChem BioAssay.
# Compounds with a hit are over-represented: about 5.4% of the library has one in this group of screens.
# p53 reactivator: qHTS assay for re-activators of p53 using a Luc reporter. H1299 p53-A138V BP100-luciferase reporter, luminescence, 24 h. actives 0.063% (n = 320,000). Potency, µM (highest dose often 92.2 µM), inactives show at the highest dose activity change, positive = activation, usual class: activators; further: potency means the concentration at half of the fitted maximal effect; % of control where 0% means no effect; nearly all actives have a fitted effect of over 45% in size
#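 H1299 (p53-null), stable ts p53-A138V + BP100-Luc; 1000 cells/well, Opti-MEM/10% FBS; cpd 4 pt, 1:5; 24 h, 37 deg C, 5% CO2; detection reagent 10 min RT; luminescence.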
# RORgamma inh: qHTS for inhibitors of ROR gamma transcriptional activity; Drosophila S2 Gal4-RORgamma UAS-luciferase reporter, 20 h; Potency, µM (doses to about 53.6 µM), inactives show top-dose activity change, negative = inhibition, most hits filed as inhibitors; actives 5.4% (n = 310,000); AID 2551, 2010; further: potency means the concentration at half of the fitted maximal effect; on the % scale 0 is the no-effect control and ±100 the full control effect; nearly all actives have a fitted effect of over 60% in size
# Target sequence (P51450 whole entry, looked up, the tested form may be a part): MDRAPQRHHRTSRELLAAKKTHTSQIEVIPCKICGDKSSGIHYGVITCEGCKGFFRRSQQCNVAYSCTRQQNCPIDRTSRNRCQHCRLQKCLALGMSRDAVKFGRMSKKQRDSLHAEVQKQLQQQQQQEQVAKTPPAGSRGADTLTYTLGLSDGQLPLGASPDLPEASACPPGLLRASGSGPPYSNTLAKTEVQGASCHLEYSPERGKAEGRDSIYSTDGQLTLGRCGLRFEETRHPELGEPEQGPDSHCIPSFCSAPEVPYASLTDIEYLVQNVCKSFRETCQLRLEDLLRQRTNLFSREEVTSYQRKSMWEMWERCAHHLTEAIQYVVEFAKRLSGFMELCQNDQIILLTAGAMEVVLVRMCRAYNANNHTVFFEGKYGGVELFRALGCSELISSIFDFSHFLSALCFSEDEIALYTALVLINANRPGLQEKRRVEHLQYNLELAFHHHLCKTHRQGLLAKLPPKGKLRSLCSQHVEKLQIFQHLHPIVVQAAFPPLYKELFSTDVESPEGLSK
#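 Read-out: Photinus luciferase luminescence; inhibitors lower reporter signal. Insect Schneider cells with Gal4-ROR gamma fusion under metallothionein promoter, UAS reporter; 700 uM final copper sulfate induction, 20 hr, ambient temperature.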
# Six1-Eya2 inh: qHTS Assay for Inhibitors of the Six1/Eya2 Interaction | actives 0.56% (n = 360,000) | AID 651725, 2012 | activity change, % (concentration not given with the values) | AlphaScreen GST-Six1/His-Eya2 binding, biochemical; hits give low values; in the data active means activity change below about -65%; inconclusive means mostly about -30% to -63%; further: on the % scale 0 is the no-effect control and ±100 the full control effect
#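 Compounds are tested against tagged Six1 and Eya2 proteins bridged by glutathione donor and nickel acceptor beads; after a one-hour incubation at 37 °C without light, AlphaScreen emission is recorded.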
# VP16 counter: VP16 counterscreen qHTS for inhibitors of ROR gamma transcriptional activity. Drosophila S2 Gal4-VP16 UAS-luciferase, luminescence, 20 h. Potency, µM (titrated, usually from 53.6 µM), for inactives: at the highest dose activity, negative = inhibition, usual class: inhibitors. actives 3.5% (n = 310,000);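 further: Gal4-VP16 expression switched on by copper sulfate through the metallothionein promoter; potency means the concentration at half of the fitted maximal effect; on the % scale 0 is the no-effect control and ±100 the full control effect; nearly all actives have a fitted effect of over 50% in size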
# CtBP-E1A inh: qHTS Assay for Inhibitors of the CtBP/E1A Interaction; AlphaScreen GST-E1A/His-CtBP binding, 1536-well; hits give low values; activity change, % (concentration not given with the values); actives 0.49% (n = 340,000); AID 651724, 2012; in the data active means activity change below about -65%; inconclusive means mostly about -30% to -63%; further: on the % scale 0 is the no-effect control and ±100 the full control effect
#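 AlphaScreen with 125 nM GST-E1A and 125 nM His-CtBP (5X stocks) in Tris pH 8.0, 300 mM NaCl, BSA, Tween 20, TCEP. Compounds preincubated 2 h at 37 deg C, then glutathione donor/nickel acceptor beads added for 1 h at 37 deg C in dark.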
# The depositor's hits bear a star; ? = inconclusive; · = no result shown; [ ] = remark or other dose. Unless noted, the call rests on the fitted dose curve; in most records, active means well fitted curve in the direction sought with a large enough effect; inconclusive means small, poorly fitted or top-dose-only effect, or another doubt; inactive means no such curve, though single readings can be large; an effect the other way counts as inactive or inconclusive.
SMILES,p53 reactivator,RORgamma inh,Six1-Eya2 inh,VP16 counter,CtBP-E1A inh
CCCCNC(=S)NNC(=O)c1cc(C2CC2)nc2ccccc12,-10%,6.3µM*,-6,?,9
COc1ccc(N2C(=O)CC(Sc3n[nH]c(-c4ccccc4)n3)C2=O)cc1 (configuration not stated),-7%,11µM*,0,-83%,-1
COc1ccc(N/N=C/c2c(C(=O)O)ccc3ccccc23)cc1,?,1.4µM*,?,4.5µM*,-15
CC(C)C1COC(c2cccc3ccccc23)=N1 (configuration not stated),?,20µM*,14,?,12
CCSc1nc2ccccc2[nH]1,4%,18%,6,-6%,8
CCOC(=O)N1CCN(c2nc(N(c3ccccc3)c3ccccc3)nc(-n3ccnc3)n2)CC1,0%,8%,·,0%,·
CCOC(=O)c1c(NC(C)=O)sc(/C(C)=N/Nc2ccc(C(=O)O)cc2)c1C,3%,11µM*,-24,?,-29
COC(=O)[C@]12CCCCC=C1N(Cc1ccc(Cl)cc1Cl)C(=O)[C@H](CC(=O)NCCCCc1ccccc1)C2,·,·,-1,·,-7
CCCNC(=S)Nc1cc2oc3ccccc3c2cc1OC,4%,4.5µM*,-20,7.1µM*,-9
CC(C)C[C@H](NC(=O)c1nc[nH]c1C(=O)NC(c1ccccc1)c1ccccc1)C(=O)OCc1ccccc1,-1%,2.5µM*,-11,4.5µM*,-1
C=CCN(c1ccccc1)S(=O)(=O)c1cccc(C(=O)Nc2nc3ccccc3[nH]2)c1,7%,2.8µM*,-11,4.5µM*,-11
N#Cc1ccsc1NC(=O)COC(=O)CCCSc1nc2ccccc2s1,-11%,?,-14,5µM*,-8
CC(C)(C)C(=O)Nc1sc2c(c1-c1nc3ccccc3[nH]1)CCCC2,8%,0.79µM*,1,?,8
Cc1cccnc1NC(=S)NC(=O)c1cncc(Br)c1,?,5µM*,1,?,-1
COc1cccc(/C=N/Nc2nc3ccccc3n3cnnc23)c1,1%,20%,?,-6%,?
CC1CN(S(=O)(=O)c2ccc(C(=O)Nc3nnc(-c4ccc5c(c4)CCCC5)o3)cc2)CC(C)O1 (configuration not stated),-3%,0.11µM*,-1,0.89µM*,-2
Cc1c(NC(=S)NNC(=O)CCC(=O)O)c(=O)n(-c2ccccc2)n1C,0%,-19%,6,3%,2
C/C(=N\NC(=O)c1ccncc1)c1cc2ccccc2o1,-3%,?,-2,-1%,-7
O=C(NC(=S)N1CCN(c2ccc([N+](=O)[O-])cc2)CC1)c1ccccc1F,-15%,0.56µM*,5,1µM*,4
Cc1ccc(Cn2c(=N)c(C(=O)NCc3ccco3)cc3c(=O)n4ccccc4nc32)cc1,-5%,-15%,-17,-6%,-4
CCOC(=O)[C@]1(C(NC(=O)OC)c2cccc(F)c2)CCCC1=O (some centres not stated),·,2%[10 µM],·,-7%[10 µM],·
CC(=O)NC12CC3CC(C1)CC(C(=O)N(C)Cc1cccc(Cl)c1Cl)(C3)C2,-12%,?,3,7.1µM*,2
Clc1ccc(N2CCN(c3ccnc(Cl)n3)CC2)cc1,·,·,-15,·,0
CCN(CC)S(=O)(=O)c1ccc(OC)c(NC(=O)c2cccc([N+](=O)[O-])c2C)c1,·,·,-6,·,-4
CCN(Cc1ccccc1)S(=O)(=O)c1ccc(C(=O)Nc2nnc(C)o2)cc1,-9%,0.56µM*,-20,0.56µM*,-30
SMILES,p53 reactivator,RORgamma inh,Six1-Eya2 inh,VP16 counter,CtBP-E1A inh
Fc1ccc(CNC(=S)NC2CCCC2)cc1,5%,8.9µM*,16,?,0
CC(/C=N\NC(=O)CN1CCN(S(=O)(=O)c2ccc(C)cc2)CC1)=C\c1ccccc1,-13%,168%,-4,-2%,-14
Cc1ccsc1-c1nc(-c2ccccc2)c(-c2ccccc2)[nH]1,4%,4µM*,4,?,-1
COc1ccc(CN(CC(=O)NCc2ccccc2)C(=O)CCC(=O)Nc2cc(C)ccn2)cc1,-4%,-2%,25,-12%,-6
CCOc1ccccc1NC(=S)Nc1ccc(S(N)(=O)=O)cc1,0%,11µM*,-8,-26%,-2
C=C(C)COc1ccc(-c2n[nH]c(C)c2-c2ccc(OC)c(OC)c2)c(O)c1,2%,1.4µM*,-9,7.1µM*,-9
COC(=O)C1=C(C(=O)OC)[C@]2([C@@H]3CC=CCN[C@@H](Cc4ccccc4)C(=O)N3Cc3ccccc3)C=C[C@H]1O2,·,·,-14,·,-13
Cc1ccc2sc(N3CCN(CCNC(=O)c4ccco4)CC3)nc2c1C,-3%,·,-2,·,-2
COCCN(C(=O)C1CCCO1)c1c(N)n(CC(C)C)c(=O)[nH]c1=O (configuration not stated),12%,·,1,·,2
Cc1ccc(C(=O)NNC(=O)COc2ccc(Cl)cc2C)o1,-3%,·,-4,·,1
CCN1CCc2nc(NC(=O)c3ccccc3)sc2C1,·,14µM*,1,11µM*,-18
C#CC(C)(CC)NC(=O)c1cc2cccc(CC=C)c2oc1=O (configuration not stated),0%,5%,-2,-15%,-8
O=c1[nH]c(=S)[nH]c2nc(-c3cccs3)cc(C(F)(F)F)c12,3%,11µM*,?,-12%,4
C/C(=N\NC(=S)NCCc1ccccc1)c1ccc(C)cc1,?,2.8µM*,-23,5µM*,-16
COc1ccc(C(=O)Nc2ccc(CN3CCOCC3)cc2)cc1Br,·,20%,-3,-3%,-19
CCCCCCCc1cc2c(cn1)C(=O)C(C)(OC(C)=O)C(O)=C2Cl (configuration not stated),·,19%,·,1%,·
Cc1cccc(C)c1NC(=S)N1CCCN(Cc2ccc(F)cc2)C1,-4%,14µM*,6,23%,1
